Screens from PubChem.
Most compounds without a hit are left out; they make up all but 4.6% or so of the library.
TRHR PAM – qHTS for Small Molecule Agonists and Allosteric Enhancers of Human TRH Receptor: Primary Screen for Enhancers. AID 493056, 2011. TRHR cells, fluo-8 calcium fluorescence, EC20 TRH enhancement. 0.66% of 360,000 active. Thyrotropin-releasing hormone receptor (Homo sapiens), P34981. enhancement, % at 2 µM; in the data active means enhancement above about 30%; further: 0% is about no effect
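TRHR-expressing cells loaded with fluo-8 calcium dye were read kinetically (ex 480/em 530) during compound addition, then stimulated with an EC20 of TRH (10 nM final). Enhancement of the Gq-mediated intracellular calcium response was scored.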
TRHR agonist – qHTS for Small Molecule Agonists and Allosteric Enhancers of Human TRH Receptor: Primary Screen for Agonists | AID 493084, 2011 | 0.18% of 360,000 active | activation, % at 2 µM | TRHR cells, calcium flux fluo-8, FDSS agonist mode; further: 0% is about no effect
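Agonist-mode FDSS calcium read (Ex 480/Em 530, 1 s cycles) in 1536-well TRHR cells with fluo-8 dye, after 10-cycle baseline and 23 nL compound addition; TRH at EC20 (10 nM final) added afterwards for the enhancer phase.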
D1 antag – Antagonist of Human D 1 Dopamine Receptor: qHTS; 3.2% of 360,000 active; HEK293 TREx D1 cells, calcium flux, dopamine EC80; hits give low values; AID 504652, 2011; D(1A) dopamine receptor (Homo sapiens), P21728; activity change, negative = inhibition, % at 10 µM; in the data active means activity change below about -30%; further: on the % scale 0 is the no-effect control and ±100 the full control effect
Target sequence (P21728 whole entry, looked up): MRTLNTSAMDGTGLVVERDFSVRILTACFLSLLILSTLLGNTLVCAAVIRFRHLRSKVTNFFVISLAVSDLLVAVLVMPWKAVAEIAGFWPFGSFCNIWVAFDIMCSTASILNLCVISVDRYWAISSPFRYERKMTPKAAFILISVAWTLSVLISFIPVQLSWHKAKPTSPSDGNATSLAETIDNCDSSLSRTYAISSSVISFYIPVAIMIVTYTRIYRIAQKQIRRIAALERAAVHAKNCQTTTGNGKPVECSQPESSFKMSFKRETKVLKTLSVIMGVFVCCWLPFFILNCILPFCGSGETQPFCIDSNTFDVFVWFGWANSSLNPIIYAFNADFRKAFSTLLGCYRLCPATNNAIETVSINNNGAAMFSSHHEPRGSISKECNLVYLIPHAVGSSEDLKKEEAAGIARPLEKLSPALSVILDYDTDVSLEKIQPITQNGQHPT
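Tetracycline-induced HEK293 T-REx cells with force-coupled D1 receptor were loaded with a no-wash calcium dye. Compound was added after a 10 s baseline and read kinetically for 180 s; EC80 dopamine was then added and calcium flux followed another 180 s.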
D1 PAM – Potentiators of Human D1 Dopamine Receptor: qHTS; D(1A) dopamine receptor (Homo sapiens), P21728; HEK293 TREx D1 cells, calcium flux, dopamine EC20 potentiation; potentiation, % at 10 µM; 0.036% of 360,000 active; AID 504651, 2011; in the data active means potentiation above about 30%; further: 0% is about no effect
D1 agonist – Allosteric Agonists of the Human D1 Dopamine Receptor: qHTS | D(1A) dopamine receptor (Homo sapiens), P21728 | HEK293 T-REx D1 cells, calcium flux, agonist mode | activation, % at 2 µM | 1% of 360,000 active | AID 504660, 2011; further: 0% is about no effect
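Agonism was scored from calcium flux recorded over 180 s (1 read/s) after pintool compound addition, following a 10-cycle baseline. Cells were inducible force-coupled HEK293 TREx D1, plated overnight at 30 C and loaded with no-wash calcium dye.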
An asterisk follows results filed as active; . = not tested or not shown; ! = not active in a repeat. Unless noted, no stated cut-off is given here; in the data, active means activation above about 30%; inactive means the rest.

SMILES	TRHR PAM	TRHR agonist	D1 antag	D1 PAM	D1 agonist
Cc1ccc(NC(=O)CSc2n[nH]c(-c3cccnc3)n2)c(Br)c1	4	-1	-32*	.	7
O=C(O)c1ccc2c(c1)ncn2-c1ccc(F)c(F)c1	23	3	1	-2	-1
COc1cccc(OC)c1C(=O)Nc1cccc(-n2cnnn2)c1	0	0	-35*	0	2
O=C(COC(=O)c1ccco1)Nc1ccccc1	0	0	15	2	2
CC(=O)Nc1ccc(S(=O)(=O)Nc2ccccc2N2CCOCC2)cc1	34*	0	-22	1	3
COc1ccc(NC(=O)C2=CC(c3ccc(C)cc3)=NS(=O)(=O)N2C)cc1OC	1	0	-10	-2	1
COc1ccc(-c2noc(N3CCC(C(=O)NCc4ccc(F)cc4)CC3)n2)cc1	0	0	-36*	-10	10
COC(=O)c1ccc(NC(=O)Nc2nnc(N(C)C3CCCCC3)s2)cc1	-1	0	-55*	3	-1
Cc1ccc(C(=O)N(CN2CCCC2=O)c2ccccc2)cc1	-3	0	0	-5	1
Cn1nnnc1SCCNCc1ccc(OCc2ccc(Cl)cc2)cc1	-4	1	-9	-1	46*
CCN(CC)S(=O)(=O)c1cc([N+](=O)[O-])ccc1NNC(=O)Nc1ccccc1OC	-5	0	9	10	9
Cc1noc(C)c1S(=O)(=O)Nc1cccc(CO)c1	0	0	-31*	-5	3
Clc1ccc2c(N3CCOCC3)ccnc2c1	-1	1	-3	-2	3
CCC(C)(C)C1CCc2c(sc(NC(=O)C3c4ccccc4Oc4ccccc43)c2C(N)=O)C1 (stereo unspecified)	43*	-1	-1	-5	3
Cn1c(SCc2ccc(F)cc2)nc2ccc(C(=O)NCc3ccc(Cl)cc3)cc21	1	0	-6	-5	11
Nc1cccnc1Oc1ccc(F)cc1	3	0	-1	-4	0
CN1CCC(Oc2ccccc2Sc2ccccc2)CC1	7	1	-63*	-10	26
COCC(=O)N/N=C\c1ccc(OC/C=C/c2ccccc2)c(OC)c1	-2	-1	1	1	3
Cc1ccc(Cn2c(=O)n(Cc3ccccc3)c(=O)c3oc4ccccc4c32)cc1	36*	0	10	-4	2
C=CCn1c(SCC(=O)NC2CC2)nnc1-c1ccccn1	-3	0	8	-4	4
CCc1nn(CC(=O)NCCN2CCN(C)CC2)c(=O)c2cc3occc3n12	3	-1	-14	3	3
CCc1nc(N2CCC3(CC2)OCCO3)c2nnn(Cc3ccccc3)c2n1	37*	1	-11	2	2
COc1ccc(NC(=O)CSCC(=O)Nc2cc(Cl)ccc2N2CCCC2)cc1	0	-1	13	-6	-1
Cc1cc(C(=O)OCC(=O)c2ccc(Br)s2)no1	8	0	4	-4	2
CCC1Sc2ccc(S(=O)(=O)Nc3ccc(OC)cc3)cc2NC1=O (stereo unspecified)	1	5	-36*	-5	30*
SMILES	TRHR PAM	TRHR agonist	D1 antag	D1 PAM	D1 agonist
COc1ccc2[nH]cc(CCNC(=O)Nc3ccccc3)c2c1	-5	4	-34*!	-7	4
Cc1ccc2cc(C)c(N3CCN(c4ccccn4)CC3)nc2c1	3	0	5	-1	5
Cc1ccc(Cl)cc1N1CCN(C(=O)c2ccc(NC3=NC4CS(=O)(=O)CC4S3)cc2)CC1 (stereo unspecified)	-3	1	-44*	-5	4
Cn1c(CNC(=O)c2ccccc2F)nnc1SCC(=O)Nc1nncs1	7	-1	6	8	-1
CCc1ccc(NC(=O)N2CCN(Cc3cc(=O)n4nc(-c5ccccc5OC)sc4n3)CC2)cc1	6	0	0	4	1
COc1ccc(OCCSc2ncccn2)cc1	31*	-1	-6	1	2
CN(C)CCCN(Cc1ccccc1)C(=S)Nc1ccc(SC(F)F)cc1	1	3	-9	-12	32*
O=C(C1CCC(=O)N(C2CCCC2)C1)N1CCC(Oc2cccc(F)c2)CC1 (stereo unspecified)	0	1	8	-5	2
CSc1ccc(/C=C/C(=O)OCC(=O)N2CCN(S(=O)(=O)c3ccc(C)cc3C)CC2)cc1	-4	1	-33*	-3	12
C=CCc1ccc(OCc2ccc(C(=O)Nc3ccc(NC(C)=O)cc3)o2)c(OC)c1	-4	-1	-7	-9	-1
O=C(NC1CCN(Cc2ccccc2)CC1)c1ccccc1OCc1ccccc1Cl	-12	2	-38*	-5	5
COc1ccc(C(=O)Nc2nnc(SCC(=O)Nc3ccc(NC(C)=O)cc3)s2)c(OC)c1	4	0	-2	-2	3
CCc1nnc(NC(=O)CN2CCC(O)(c3ccccc3OC)CC2)s1	15	0	7	-1	3
COC(=O)c1c(/N=C/N(C)C)sc2c1CCN(c1ncc(C(F)(F)F)cc1Cl)C2	3	0	-31*	-14	23
Cc1cc(C)c2c(=O)cc(C(=O)Nc3sc4c(c3C(=O)NCc3ccccc3)CCCC4)oc2c1	20	1	-86*	3	-1
CCOc1ccc(CCNC(=O)CS(=O)(=O)Cc2nc(-c3ccc(OC)cc3)oc2C)cc1	40*!	0	0	-1	19
CC(=O)Nc1ccc(S(=O)(=O)N2CCC(c3ccncc3)CC2)cc1	-1	0	-37*	0	9
Cc1occc1C(=O)NNC(=O)Nc1ccc([N+](=O)[O-])cc1	5	0	-14	-6	-1
O=C(NCc1ccc2c(c1)OCO2)c1ccc(CSCc2ccc(Cl)cc2)o1	1	1	-34*	-2	17
CC1CCN(CCCNC(=O)c2cc(Sc3ccc(F)cc3)nc3ccccc23)CC1	-5	4	-10	-1	44*
COc1ccc(NC(=O)N2c3ccccc3CC2C)cc1OC (stereo unspecified)	5	0	-11	-2	-1
O=C(c1cccs1)N1CCc2c([nH]c3ccccc23)C1c1ccccn1 (stereo unspecified)	0	0	2	-1	0
CCN1CC2=C(OC(N)=C(C#N)C2c2ccccc2)/C(=C\c2ccccc2)C1 (stereo unspecified)	-2	0	-73*	-5	2
